The supplement of paper PMC11732987, “Enantioselective OTUD7B fragment discovery through chemoproteomics screening and high-throughput optimisation” (Communications Chemistry, 2025)

Legend:
Assay in all cases: log2 ratio of Biotin-Ahx-Ub-VS probe labelling (fragment/DMSO); higher = less target engagement (more negative = stronger competition), active = hit call of the paper (q ≤ 0.05, log2 ratio ≤ -1)
Details in all cases: compound concentration: 200 uM; treatment time: 3 h
[1] = target: T1, OTUD6B (UniProt Q8N6M0)
T1 sequence (whole entry): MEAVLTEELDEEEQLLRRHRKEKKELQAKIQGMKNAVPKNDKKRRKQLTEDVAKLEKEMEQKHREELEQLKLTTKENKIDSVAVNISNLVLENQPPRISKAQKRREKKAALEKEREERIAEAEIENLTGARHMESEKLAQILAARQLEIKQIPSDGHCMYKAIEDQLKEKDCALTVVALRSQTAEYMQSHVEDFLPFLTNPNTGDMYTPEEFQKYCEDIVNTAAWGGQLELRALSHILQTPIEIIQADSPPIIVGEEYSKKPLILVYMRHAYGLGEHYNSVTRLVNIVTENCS
Outline: (§1)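 Each value is an average log2 ratio of fragment to vehicle, tested by unpaired t-test. The underlying Spectronaut label-free quantities were global-median-normalised, and only proteins with ≥2 unique peptides were included. Triplicate HEK293T lysate samples (495 µg) were exposed to fragment at 200 µM or vehicle for 3 h, then to Biotin-Ahx-Ub-VS at 0.5 µM final for 1 h, before NeutrAvidin enrichment of labelled DUBs, LysC and trypsin digestion, and diaPASEF LC-MS/MS.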

[2] = target: T2, OTUD7B (UniProt Q6GQQ9)
T2 sequence (whole entry): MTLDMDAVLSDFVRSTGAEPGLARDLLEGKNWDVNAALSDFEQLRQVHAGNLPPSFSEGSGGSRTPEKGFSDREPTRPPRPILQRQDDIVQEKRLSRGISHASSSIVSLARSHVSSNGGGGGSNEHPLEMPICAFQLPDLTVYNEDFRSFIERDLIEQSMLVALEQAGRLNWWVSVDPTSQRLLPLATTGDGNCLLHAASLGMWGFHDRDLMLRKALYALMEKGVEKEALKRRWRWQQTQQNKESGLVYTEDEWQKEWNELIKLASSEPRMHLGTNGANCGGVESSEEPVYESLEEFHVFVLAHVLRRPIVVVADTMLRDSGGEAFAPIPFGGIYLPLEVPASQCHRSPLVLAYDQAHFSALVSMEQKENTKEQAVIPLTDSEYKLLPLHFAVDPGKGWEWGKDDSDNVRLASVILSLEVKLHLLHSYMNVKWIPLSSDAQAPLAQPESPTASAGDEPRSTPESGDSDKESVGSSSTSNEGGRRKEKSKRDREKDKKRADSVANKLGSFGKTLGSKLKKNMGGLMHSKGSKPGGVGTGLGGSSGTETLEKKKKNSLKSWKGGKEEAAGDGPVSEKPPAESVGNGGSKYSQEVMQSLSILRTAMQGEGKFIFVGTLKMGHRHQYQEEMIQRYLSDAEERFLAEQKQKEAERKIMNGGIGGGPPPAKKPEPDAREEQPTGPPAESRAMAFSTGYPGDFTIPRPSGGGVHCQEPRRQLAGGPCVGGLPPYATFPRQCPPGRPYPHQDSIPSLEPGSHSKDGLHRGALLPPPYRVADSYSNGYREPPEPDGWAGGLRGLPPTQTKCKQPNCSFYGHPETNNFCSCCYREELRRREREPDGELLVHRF
Outline: as §1

[3] = target: PRPF8 (UniProt Q6P2Q9)
Outline: as §1

[4] = target: T3, PSMD7 (UniProt P51665)
T3 sequence (whole entry): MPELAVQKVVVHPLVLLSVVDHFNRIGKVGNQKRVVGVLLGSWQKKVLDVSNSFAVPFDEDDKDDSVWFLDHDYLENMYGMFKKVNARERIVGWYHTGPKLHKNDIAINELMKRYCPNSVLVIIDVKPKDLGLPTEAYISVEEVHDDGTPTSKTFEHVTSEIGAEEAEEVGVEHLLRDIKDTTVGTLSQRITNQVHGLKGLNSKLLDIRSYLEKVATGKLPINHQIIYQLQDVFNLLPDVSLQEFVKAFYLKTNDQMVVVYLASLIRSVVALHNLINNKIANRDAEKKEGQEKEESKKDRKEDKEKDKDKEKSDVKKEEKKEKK
Outline: as §1

[5] = target: UCHL1 (UniProt P09936)
Chain of UCHL1 (P09936 whole entry, looked up): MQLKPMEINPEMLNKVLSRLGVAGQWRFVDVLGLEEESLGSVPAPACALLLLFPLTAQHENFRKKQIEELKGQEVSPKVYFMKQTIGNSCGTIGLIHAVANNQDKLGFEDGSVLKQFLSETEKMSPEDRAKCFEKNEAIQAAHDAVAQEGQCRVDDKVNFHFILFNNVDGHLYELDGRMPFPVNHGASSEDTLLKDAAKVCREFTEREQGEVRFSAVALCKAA
Outline: as §1

[6] = target: T4, UCHL3 (UniProt P15374)
T4 sequence (whole entry): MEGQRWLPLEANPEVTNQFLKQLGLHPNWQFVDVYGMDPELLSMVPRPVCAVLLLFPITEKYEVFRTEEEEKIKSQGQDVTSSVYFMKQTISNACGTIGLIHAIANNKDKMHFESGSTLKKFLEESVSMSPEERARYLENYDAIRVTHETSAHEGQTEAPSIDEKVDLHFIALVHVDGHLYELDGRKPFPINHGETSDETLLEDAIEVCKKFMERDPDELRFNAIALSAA
Outline: as §1

[7] = target: T5, UCHL5 (UniProt Q9Y5K5)
T5 sequence (whole entry): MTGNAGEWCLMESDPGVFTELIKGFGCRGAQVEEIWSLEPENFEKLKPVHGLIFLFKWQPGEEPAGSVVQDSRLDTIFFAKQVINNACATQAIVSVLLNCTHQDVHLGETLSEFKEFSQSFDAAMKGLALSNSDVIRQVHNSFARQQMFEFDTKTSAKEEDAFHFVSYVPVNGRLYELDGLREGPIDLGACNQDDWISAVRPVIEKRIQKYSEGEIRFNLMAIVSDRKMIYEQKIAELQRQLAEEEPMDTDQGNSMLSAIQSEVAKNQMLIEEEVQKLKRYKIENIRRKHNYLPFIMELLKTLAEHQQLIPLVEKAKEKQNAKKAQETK
Outline: as §1

[8] = target: USP10 (UniProt Q14694)
Chain of USP10 (Q14694 whole entry): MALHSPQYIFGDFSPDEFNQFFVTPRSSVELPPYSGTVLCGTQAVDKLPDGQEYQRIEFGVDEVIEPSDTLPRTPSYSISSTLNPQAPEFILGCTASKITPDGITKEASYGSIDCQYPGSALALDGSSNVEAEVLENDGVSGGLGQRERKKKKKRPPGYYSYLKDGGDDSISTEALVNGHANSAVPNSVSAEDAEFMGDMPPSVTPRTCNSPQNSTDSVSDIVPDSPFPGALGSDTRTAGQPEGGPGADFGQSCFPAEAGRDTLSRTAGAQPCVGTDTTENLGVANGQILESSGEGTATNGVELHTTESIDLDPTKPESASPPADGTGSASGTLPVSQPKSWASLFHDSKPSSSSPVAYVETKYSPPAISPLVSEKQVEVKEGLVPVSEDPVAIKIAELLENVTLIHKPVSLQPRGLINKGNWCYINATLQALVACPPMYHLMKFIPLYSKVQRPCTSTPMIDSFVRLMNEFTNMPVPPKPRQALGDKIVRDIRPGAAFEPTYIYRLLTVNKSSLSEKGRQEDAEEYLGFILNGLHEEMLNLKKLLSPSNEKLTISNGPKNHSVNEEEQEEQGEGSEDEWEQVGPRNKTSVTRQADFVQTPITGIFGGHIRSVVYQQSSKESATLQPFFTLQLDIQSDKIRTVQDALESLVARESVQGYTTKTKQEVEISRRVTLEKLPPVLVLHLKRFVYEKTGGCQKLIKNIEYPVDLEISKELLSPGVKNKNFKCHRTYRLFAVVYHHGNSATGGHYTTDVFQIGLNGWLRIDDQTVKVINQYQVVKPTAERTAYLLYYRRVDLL
Outline: as §1

[9] = target: T6, USP15 (UniProt Q9Y4E8)
T6 sequence (whole entry): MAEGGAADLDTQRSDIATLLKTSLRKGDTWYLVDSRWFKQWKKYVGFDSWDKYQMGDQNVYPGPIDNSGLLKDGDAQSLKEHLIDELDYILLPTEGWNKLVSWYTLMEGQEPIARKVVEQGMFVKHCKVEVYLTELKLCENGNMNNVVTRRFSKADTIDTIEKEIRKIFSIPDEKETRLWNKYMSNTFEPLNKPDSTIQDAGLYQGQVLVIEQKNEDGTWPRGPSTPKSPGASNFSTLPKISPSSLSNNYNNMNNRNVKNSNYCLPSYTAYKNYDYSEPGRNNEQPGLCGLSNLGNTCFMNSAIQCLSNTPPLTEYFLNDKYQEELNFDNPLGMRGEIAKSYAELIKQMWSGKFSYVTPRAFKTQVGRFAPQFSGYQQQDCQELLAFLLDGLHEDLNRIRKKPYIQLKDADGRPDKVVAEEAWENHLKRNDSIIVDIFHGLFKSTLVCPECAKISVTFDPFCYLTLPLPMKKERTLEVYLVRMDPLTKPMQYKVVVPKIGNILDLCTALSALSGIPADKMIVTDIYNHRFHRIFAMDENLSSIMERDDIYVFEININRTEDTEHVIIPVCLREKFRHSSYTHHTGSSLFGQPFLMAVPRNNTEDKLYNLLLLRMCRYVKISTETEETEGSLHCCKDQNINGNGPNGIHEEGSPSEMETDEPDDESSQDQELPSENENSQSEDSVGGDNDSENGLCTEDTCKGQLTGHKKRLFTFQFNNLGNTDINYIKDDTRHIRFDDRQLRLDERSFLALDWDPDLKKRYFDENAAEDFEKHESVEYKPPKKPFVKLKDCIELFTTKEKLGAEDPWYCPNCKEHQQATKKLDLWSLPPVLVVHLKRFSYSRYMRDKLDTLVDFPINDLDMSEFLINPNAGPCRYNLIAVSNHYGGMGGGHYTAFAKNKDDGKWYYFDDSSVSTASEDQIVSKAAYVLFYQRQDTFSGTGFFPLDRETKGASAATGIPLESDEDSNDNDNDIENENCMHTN
Outline: as §1

[10] = target: USP16 (UniProt Q9Y5T5)
Chain of USP16 (Q9Y5T5 whole entry, looked up): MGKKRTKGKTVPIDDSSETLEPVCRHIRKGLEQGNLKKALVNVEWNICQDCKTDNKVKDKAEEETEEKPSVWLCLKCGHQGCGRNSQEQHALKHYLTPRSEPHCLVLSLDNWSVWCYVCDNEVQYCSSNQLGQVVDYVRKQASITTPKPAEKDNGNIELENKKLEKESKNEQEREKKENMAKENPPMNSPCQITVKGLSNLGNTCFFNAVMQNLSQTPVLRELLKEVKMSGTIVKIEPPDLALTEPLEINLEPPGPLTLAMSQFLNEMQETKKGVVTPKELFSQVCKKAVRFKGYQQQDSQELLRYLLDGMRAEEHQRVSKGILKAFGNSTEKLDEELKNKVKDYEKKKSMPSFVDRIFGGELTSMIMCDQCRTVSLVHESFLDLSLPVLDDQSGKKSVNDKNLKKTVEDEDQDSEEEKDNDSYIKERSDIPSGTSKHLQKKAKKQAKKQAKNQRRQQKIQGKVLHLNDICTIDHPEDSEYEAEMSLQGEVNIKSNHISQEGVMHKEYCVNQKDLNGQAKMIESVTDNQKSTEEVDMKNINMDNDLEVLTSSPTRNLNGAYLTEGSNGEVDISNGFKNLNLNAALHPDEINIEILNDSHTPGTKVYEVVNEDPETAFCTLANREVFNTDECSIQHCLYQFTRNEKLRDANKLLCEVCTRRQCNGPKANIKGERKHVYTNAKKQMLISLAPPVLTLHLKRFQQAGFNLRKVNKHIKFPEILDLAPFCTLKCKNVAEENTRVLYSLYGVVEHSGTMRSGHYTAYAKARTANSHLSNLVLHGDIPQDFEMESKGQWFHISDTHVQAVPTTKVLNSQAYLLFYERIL
Outline: as §1

Measured: log2 ratio of Biotin-Ahx-Ub-VS probe labelling

Cc1nnc(C(NC(=O)CCl)c2ccccc2)n1C (stereo not given)
inactive: [1] 0.622 | [2] 0.355 | [3] -0.283 | [4] 0.357 | [5] 0.102 | [6] 0.364 | [7] 0.534 | [8] 0.157 | [9] 0.629 | [10] -0.384
